Positions count from the first letter of the chain named.

Holding throughout (experiment): PBM; 200 nM protein, PBS
What all share (details): dsDNA, one strand shown

The target in experiment [1] is T1, NKX2-6 (Homo sapiens, UniProt A6NCS4 118-204).
T1 sequence: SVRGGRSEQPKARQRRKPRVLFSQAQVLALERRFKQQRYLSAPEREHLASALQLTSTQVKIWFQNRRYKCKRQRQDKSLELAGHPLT

In experiment [2] the target is T2, NKX2-6 (Homo sapiens, UniProt A6NCS4 118-204, F151L).
T2 sequence: T1 sequence with F34L

The target in experiment [3] is ALX3 (Homo sapiens, UniProt O95076 139-225).
Chain of ALX3 (Homo sapiens, UniProt O95076 139-225) (O95076 139-225): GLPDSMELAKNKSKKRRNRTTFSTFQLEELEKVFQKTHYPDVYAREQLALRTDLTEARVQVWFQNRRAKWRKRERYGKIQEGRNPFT
In experiment [4] the target is ALX3 (Homo sapiens, UniProt O95076 139-225, L168Q).
Chain of ALX3 (Homo sapiens, UniProt O95076 139-225, L168Q) (O95076 139-225 L168Q): as the sequence (O95076 139-225) above, with L30Q counted along it
In another experiment the target is PITX2 (Homo sapiens, UniProt Q99697 72-157).

Consider ACGGGACT, for which the binding signal is 9.76 upbm affinity estimate (log intensity, higher = more binding, comparable within an allelic series) in the experiment with NKX2-6 [1] and 9.42 upbm affinity estimate (log intensity, higher = more binding, comparable within an allelic series) in the experiment with NKX2-6 [2].

For the sequence ATCTTCAC, the binding signal with NKX2-6 [1] is 11.1 upbm affinity estimate (log intensity, higher = more binding, comparable within an allelic series); with NKX2-6 [2], 9.83 upbm affinity estimate (log intensity, higher = more binding, comparable within an allelic series).

On to GACCACTC, for which the binding signal with NKX2-6 [1] was 12.3 upbm affinity estimate (log intensity, higher = more binding, comparable within an allelic series); with NKX2-6 [2], 9.92 upbm affinity estimate (log intensity, higher = more binding, comparable within an allelic series).

Take TGGTACCA: the binding signal in the experiment with NKX2-6 [1] was 9.64 upbm affinity estimate (log intensity, higher = more binding, comparable within an allelic series); in the experiment with NKX2-6 [2], 9.28 upbm affinity estimate (log intensity, higher = more binding, comparable within an allelic series).

With CCGTTGGC, the binding signal with NKX2-6 [1] was 9.2 upbm affinity estimate (log intensity, higher = more binding, comparable within an allelic series); in the experiment with NKX2-6 [2], 9.41 upbm affinity estimate (log intensity, higher = more binding, comparable within an allelic series).

As to CAGGGACG, the binding signal is 9.36 upbm affinity estimate (log intensity, higher = more binding, comparable within an allelic series) in the experiment with NKX2-6 [1] and 9.43 upbm affinity estimate (log intensity, higher = more binding, comparable within an allelic series) with NKX2-6 [2].

Consider CCCAAGGC, for which the binding signal in the experiment with NKX2-6 [1] is 9.12 upbm affinity estimate (log intensity, higher = more binding, comparable within an allelic series); with NKX2-6 [2], 9.27 upbm affinity estimate (log intensity, higher = more binding, comparable within an allelic series).

As to CAGCCGTC, the binding signal is 9.5 upbm affinity estimate (log intensity, higher = more binding, comparable within an allelic series) in the experiment with NKX2-6 [1] and 9.26 upbm affinity estimate (log intensity, higher = more binding, comparable within an allelic series) with NKX2-6 [2].

As to ACTTACAT, the binding signal with NKX2-6 [1] was 11.6 upbm affinity estimate (log intensity, higher = more binding, comparable within an allelic series); with ALX3 [3] it was 8.97 upbm affinity estimate (log intensity, higher = more binding, comparable within an allelic series); in the experiment with ALX3 [4], 8.46 upbm affinity estimate (log intensity, higher = more binding, comparable within an allelic series); with NKX2-6 [2], 9.95 upbm affinity estimate (log intensity, higher = more binding, comparable within an allelic series).

Consider CCTTAAGA, for which the binding signal was 12.4 upbm affinity estimate (log intensity, higher = more binding, comparable within an allelic series) with NKX2-6 [1] and 10.1 upbm affinity estimate (log intensity, higher = more binding, comparable within an allelic series) with NKX2-6 [2].

ACACGCGG: the binding signal with NKX2-6 [1] was 9.54 upbm affinity estimate (log intensity, higher = more binding, comparable within an allelic series); with NKX2-6 [2], 9.38 upbm affinity estimate (log intensity, higher = more binding, comparable within an allelic series).

Turning to CGTCCTGC, the binding signal in the experiment with NKX2-6 [1] is 9 upbm affinity estimate (log intensity, higher = more binding, comparable within an allelic series); with PITX2 it was 7.8 upbm affinity estimate (log intensity, higher = more binding, comparable within an allelic series); in the experiment with NKX2-6 [2], 9.34 upbm affinity estimate (log intensity, higher = more binding, comparable within an allelic series).

As for CGGCGTGA, the binding signal is 9.3 upbm affinity estimate (log intensity, higher = more binding, comparable within an allelic series) in the experiment with NKX2-6 [1] and 9.33 upbm affinity estimate (log intensity, higher = more binding, comparable within an allelic series) with NKX2-6 [2].

With CCCGGAAA, the binding signal in the experiment with NKX2-6 [1] is 9.48 upbm affinity estimate (log intensity, higher = more binding, comparable within an allelic series); with NKX2-6 [2], 9.48 upbm affinity estimate (log intensity, higher = more binding, comparable within an allelic series).

CACCGTAG: the binding signal with NKX2-6 [1] is 9.56 upbm affinity estimate (log intensity, higher = more binding, comparable within an allelic series); in the experiment with NKX2-6 [2], 9.37 upbm affinity estimate (log intensity, higher = more binding, comparable within an allelic series).

For CCCGCGTC, the binding signal was 9.23 upbm affinity estimate (log intensity, higher = more binding, comparable within an allelic series) with NKX2-6 [1] and 9.39 upbm affinity estimate (log intensity, higher = more binding, comparable within an allelic series) in the experiment with NKX2-6 [2].

As for CAGGCACA, the binding signal in the experiment with NKX2-6 [1] was 9.47 upbm affinity estimate (log intensity, higher = more binding, comparable within an allelic series); with NKX2-6 [2], 9.38 upbm affinity estimate (log intensity, higher = more binding, comparable within an allelic series).

CCGGGTCC: the binding signal in the experiment with NKX2-6 [1] is 9.7 upbm affinity estimate (log intensity, higher = more binding, comparable within an allelic series); in the experiment with NKX2-6 [2], 9.17 upbm affinity estimate (log intensity, higher = more binding, comparable within an allelic series).

As for AAGTACTG, the binding signal with NKX2-6 [1] is 12.7 upbm affinity estimate (log intensity, higher = more binding, comparable within an allelic series); with NKX2-6 [2], 10.3 upbm affinity estimate (log intensity, higher = more binding, comparable within an allelic series).

With AGCGGAGC, the binding signal in the experiment with NKX2-6 [1] is 9.34 upbm affinity estimate (log intensity, higher = more binding, comparable within an allelic series); in the experiment with NKX2-6 [2] it was 9.31 upbm affinity estimate (log intensity, higher = more binding, comparable within an allelic series).

As for AAAGAGGG, the binding signal in the experiment with NKX2-6 [1] was 11.6 upbm affinity estimate (log intensity, higher = more binding, comparable within an allelic series); with NKX2-6 [2], 9.79 upbm affinity estimate (log intensity, higher = more binding, comparable within an allelic series).

As to ATACTTAG, the binding signal is 13.1 upbm affinity estimate (log intensity, higher = more binding, comparable within an allelic series) with NKX2-6 [1] and 10.4 upbm affinity estimate (log intensity, higher = more binding, comparable within an allelic series) with NKX2-6 [2].

In the case of AGTGGCTA, the binding signal in the experiment with NKX2-6 [1] is 11.9 upbm affinity estimate (log intensity, higher = more binding, comparable within an allelic series); with NKX2-6 [2], 9.95 upbm affinity estimate (log intensity, higher = more binding, comparable within an allelic series).

Take GCCCGCGC: the binding signal with NKX2-6 [1] is 9.29 upbm affinity estimate (log intensity, higher = more binding, comparable within an allelic series); in the experiment with NKX2-6 [2], 9.27 upbm affinity estimate (log intensity, higher = more binding, comparable within an allelic series).

For GAAGAGCA, the binding signal is 11.4 upbm affinity estimate (log intensity, higher = more binding, comparable within an allelic series) with NKX2-6 [1] and 9.71 upbm affinity estimate (log intensity, higher = more binding, comparable within an allelic series) with NKX2-6 [2].

With GTTGATGA, the binding signal was 10.9 upbm affinity estimate (log intensity, higher = more binding, comparable within an allelic series) with NKX2-6 [1] and 9.75 upbm affinity estimate (log intensity, higher = more binding, comparable within an allelic series) with NKX2-6 [2].

Regarding CACTCTGG, the binding signal is 11.6 upbm affinity estimate (log intensity, higher = more binding, comparable within an allelic series) with NKX2-6 [1] and 9.66 upbm affinity estimate (log intensity, higher = more binding, comparable within an allelic series) with NKX2-6 [2].

As to GCGACAGC, the binding signal in the experiment with NKX2-6 [1] was 9.46 upbm affinity estimate (log intensity, higher = more binding, comparable within an allelic series); with NKX2-6 [2], 9.41 upbm affinity estimate (log intensity, higher = more binding, comparable within an allelic series).

As for GCCGATCC, the binding signal was 9.45 upbm affinity estimate (log intensity, higher = more binding, comparable within an allelic series) with NKX2-6 [1] and 9.3 upbm affinity estimate (log intensity, higher = more binding, comparable within an allelic series) in the experiment with NKX2-6 [2].

As to CAGACTAG, the binding signal with NKX2-6 [1] is 9.38 upbm affinity estimate (log intensity, higher = more binding, comparable within an allelic series); in the experiment with NKX2-6 [2], 9.36 upbm affinity estimate (log intensity, higher = more binding, comparable within an allelic series).

On to CCGTAGCA, for which the binding signal was 9.41 upbm affinity estimate (log intensity, higher = more binding, comparable within an allelic series) with NKX2-6 [1] and 9.46 upbm affinity estimate (log intensity, higher = more binding, comparable within an allelic series) in the experiment with NKX2-6 [2].

As for GGGCGGCA, the binding signal in the experiment with NKX2-6 [1] was 9.62 upbm affinity estimate (log intensity, higher = more binding, comparable within an allelic series); in the experiment with NKX2-6 [2] it was 9.36 upbm affinity estimate (log intensity, higher = more binding, comparable within an allelic series).

With CGGCGGCC, the binding signal was 9.64 upbm affinity estimate (log intensity, higher = more binding, comparable within an allelic series) with NKX2-6 [1] and 9.33 upbm affinity estimate (log intensity, higher = more binding, comparable within an allelic series) in the experiment with NKX2-6 [2].

For the sequence CCCAGCAG, the binding signal with NKX2-6 [1] was 9.19 upbm affinity estimate (log intensity, higher = more binding, comparable within an allelic series); with NKX2-6 [2] it was 9.49 upbm affinity estimate (log intensity, higher = more binding, comparable within an allelic series).

On to ATCCCAGG, for which the binding signal is 9.47 upbm affinity estimate (log intensity, higher = more binding, comparable within an allelic series) with NKX2-6 [1] and 9.43 upbm affinity estimate (log intensity, higher = more binding, comparable within an allelic series) in the experiment with NKX2-6 [2].

GCGTCGCA: the binding signal with NKX2-6 [1] was 9.48 upbm affinity estimate (log intensity, higher = more binding, comparable within an allelic series); with NKX2-6 [2] it was 9.49 upbm affinity estimate (log intensity, higher = more binding, comparable within an allelic series).

Turning to ACACCCGT, the binding signal with NKX2-6 [1] was 8.98 upbm affinity estimate (log intensity, higher = more binding, comparable within an allelic series); in the experiment with NKX2-6 [2] it was 9.33 upbm affinity estimate (log intensity, higher = more binding, comparable within an allelic series).

Turning to CGTTTGCC, the binding signal is 9.35 upbm affinity estimate (log intensity, higher = more binding, comparable within an allelic series) with NKX2-6 [1] and 9.53 upbm affinity estimate (log intensity, higher = more binding, comparable within an allelic series) with NKX2-6 [2].

(Values after article PMC11006913.)
